Test [1] in a line: Nuclear factor erythroid 2-related factor 2/antioxidant responsive element (Nrf2/ARE) small molecule agonists: qHTS cell viability counter screen in human keratinocytes (AID 1919968; active = well fitted curve in the direction sought with a large enough effect in the repeat runs; an effect the other way counts as inactive or inconclusive; note: nearly all actives have a fitted effect of over 55% in size; note: potency is the fitted concentration of half-maximal effect). In outline: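 Viability counter-screen: KeratinoSens reporter cells, DMSO-delivered compounds, 23 h at 37 C, CellTiter-Fluor fluorescence.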
Background: qHTS replaces the single test concentration by a dilution series.

Test [2] is described as follows: Nuclear factor erythroid 2-related factor 2/antioxidant responsive element (Nrf2/ARE) small molecule agonists: luciferase reporter gene qHTS assay in human keratinocytes (AID 1919969). Note: nearly all actives have a fitted effect of over 35% in size. Note: potency is the fitted concentration of half-maximal effect. Background: Reporter assays use an easily measured gene product as a stand-in for the process of interest.
Test [3] concerns the target Gonadotropin-releasing hormone receptor (Homo sapiens) (UniProt P30968). As to the kind of experiment: Human gonadotropin-releasing hormone receptor (GnRHR) small molecule agonists, calcium flux assay in GnRHR-HEK293 cells (AID 1920063). Note: nearly all actives have a fitted effect of over 35% in size. In outline: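 Tox21-format agonist screen using human GnRHR-expressing HEK293 cells and a fluorescent calcium dye; kinetic 3-min fluorescence reading after compound addition, 15-point concentration series run in triplicate.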
On the technique in general: Calcium flux is commonly read through the fluorescence of an indicator in the cells.

In test [4] the target is KiSS-1 receptor (Homo sapiens) (UniProt Q969F8). Description: Human kisspeptin (KISS1R) small molecule agonists, calcium flux assay in KISS1R-HEK293 cells (AID 1920064; active = well fitted curve in the direction sought with a large enough effect in the repeat runs; an effect the other way counts as inactive or inconclusive). In outline:
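Intracellular calcium mobilization in KISS1R-HEK293 cells was recorded by fluorescence (Ex/Em 480/540) for 3 min following compound addition to cells pre-loaded 1 h with calcium dye.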

Test [5] is described as follows: G protein-coupled receptor (GPCR) small molecule agonists, calcium flux assay: HEK293 wild type cell line counter screen (AID 1920065). In outline:
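In this agonist-mode screen, ATP is the positive control and DMSO the vehicle. Cells grow 18 h before a 1 h dye incubation at 37 C; signal is taken at Ex/Em 480/540 over 3 min.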

A short description of test [6]: p53 small molecule agonists, cell-based qHTS assay with human liver microsomes: qHTS cell viability counter screen (AID 1963579). Note: nearly all actives have a fitted effect of over 45% in size. In outline: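 Luminescent CellTiter-Glo read-out, 30 min at room temperature, gauged cytotoxicity in p53RE-bla cells exposed 16 h at 37 C to DMSO-dissolved compounds with metabolic activation by human liver microsomes and NADPH, each 0.5 mg/mL final.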

Test [7] is described as follows: p53 small molecule agonists, cell-based qHTS assay with rat liver microsomes: qHTS cell viability counter screen (AID 1963580). Note: nearly all actives have a fitted effect of over 45% in size. In outline:
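HCT-116 p53RE-bla, 4,000 cells/well, 5 h pre-incubation; cpd + rat liver microsomes 0.5 mg/mL + NADPH 0.5 mg/mL (final); 16 h, 37 C; CellTiter-Glo, 30 min RT; luminescence.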

Test [8] in a line: p53 small molecule agonists, cell-based qHTS assay: qHTS cell viability counter screen (AID 1963581). Note: nearly all actives have a fitted effect of over 45% in size. In outline: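 Compounds are pinned onto HCT-116 p53RE-bla cells and left 16 h at 37 C. Following the reporter FRET read, ATP is quantified by CellTiter-Glo luminescence after 30 min at room temperature.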
Test [9] is described as follows: p53 small molecule agonists, cell-based qHTS assay (AID 1963582; active = well fitted activation curve with a large enough effect in the signal ratio in the repeat runs, not every such curve was filed as active; the % refers to the signal ratio). In outline:
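Agonist activity was scored from beta-lactamase FRET fluorescence in p53RE-bla cells treated 16 h at 37 C with compounds in DMSO, substrate incubation being 2 h at room temperature.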

In test [10] the target is 5-hydroxytryptamine receptor 2A (Homo sapiens) (UniProt P28223). As to the kind of experiment: 5-hydroxytryptamine receptor 2A (HTR2A) small molecule antagonists, cell-based qHTS assay (AID 1963586). Note: nearly all actives have a fitted effect of over 45% in size. In outline:
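Antagonist-mode intracellular calcium assay: DOI (4 nM) added after 5 min compound pre-incubation at room temperature to dye-loaded HTR2A-CHO cells. Fluorescence followed for 3 min, sampled every second.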

The target in test [11] is Muscarinic acetylcholine receptor M1 (Homo sapiens) (UniProt P11229). Description: Cholinergic receptor muscarinic 1 (CHRM1) small molecule antagonists, cell-based qHTS assay (AID 1963588). Note: nearly all actives have a fitted effect of over 40% in size. In outline:
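CHRM1-CHO calcium-flux assay, antagonist mode. Cells were seeded 18 h, dye-loaded 1 h at 37 C and given compound for 5 min at RT, then acetylcholine was added at 50nM. FDSS fluorescence was read 3 min; 15 concentrations, three runs.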

Test [12] shares this target. Description: Cholinergic receptor muscarinic 1 (CHRM1) small molecule agonists, cell-based qHTS assay (AID 1963589). Note: nearly all actives have a fitted effect of over 35% in size. In outline: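 Stable CHRM1-CHO cells (human receptor) were incubated 18 h, dye-loaded for 1 h at 37 C and exposed to test compounds for agonist activity, with calcium-dependent fluorescence followed kinetically.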
The nature of test [13]: cAMP Responsive Elements (CRE) small molecule agonists, cell-based qHTS assay (AID 1963590). In outline: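 FRET-based beta-lactamase readout (LiveBLAzer B/G, 2 h RT) quantified CRE activation in HEK 293T CRE-bla cells after 3 h treatment with DMSO-dissolved compounds.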
In test [14] the target is Beta-2 adrenergic receptor (Homo sapiens) (UniProt P07550). As to the kind of experiment: Adrenergic beta2 receptor (ADRB2) small molecule antagonists, cell-based qHTS assay (AID 1963592). Note: series mostly up to about 92 µM; nearly all actives have a fitted effect of over 50% in size. In outline: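 Cells (CHO, stable ADRB2 overexpression) incubated 18-20hr at 37C; compounds added from DMSO; agonist mix (1nM isoproterenol, 100uM IBMX, 25uM Ro-20-1724) added; 0.5hr RT; d2-cAMP and anti-cAMP-cryptate added; 1hr RT; 665/615 nm read.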
Chain of Beta-2 adrenergic receptor (Homo sapiens) (P07550 whole entry, looked up): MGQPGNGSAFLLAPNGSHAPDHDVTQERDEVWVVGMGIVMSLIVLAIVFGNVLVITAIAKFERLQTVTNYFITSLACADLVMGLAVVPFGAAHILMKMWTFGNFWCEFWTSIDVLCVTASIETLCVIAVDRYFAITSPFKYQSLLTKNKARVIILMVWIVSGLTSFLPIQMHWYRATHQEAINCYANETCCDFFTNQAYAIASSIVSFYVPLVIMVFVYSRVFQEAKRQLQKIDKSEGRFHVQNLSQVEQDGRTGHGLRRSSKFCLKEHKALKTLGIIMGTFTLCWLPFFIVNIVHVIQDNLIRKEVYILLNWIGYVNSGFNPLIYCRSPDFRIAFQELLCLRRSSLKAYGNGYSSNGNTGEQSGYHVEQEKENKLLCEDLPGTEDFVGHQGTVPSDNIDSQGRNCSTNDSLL

Test [15] concerns the target D(2) dopamine receptor (Homo sapiens) (UniProt P14416). Description: Dopamine D2 receptor (DRD2) small molecule agonists, cell-based qHTS assay (AID 1963594). Note: nearly all actives have a fitted effect of over 35% in size. In outline: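 cAMP accumulation in DRD2-HEK293 cells measured by HTRF after 1 h detection; compounds added 10 min before NKH477 (200nM […]) forskolin-analogue stimulation, 30 min at room temperature, with Ro20-1724 present at 0.1 mM final.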

Test [16] shares this target. As to the kind of experiment: Dopamine D2 receptor (DRD2) small molecule antagonists, cell-based qHTS assay (AID 1963595; active = well fitted inhibition curve with a large enough effect in the signal ratio in the repeat runs, with a control signal flat; the % refers to the signal ratio). In outline:
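HEK293 cells stably expressing DRD2, preincubated with 0.1 mM Ro20-1724 and compounds 10 min, were stimulated with 200 nM NKH477 plus 12 nM quinpirole for 30 min at room temperature; cAMP measured by HTRF (665/620 nm).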

Test [17] has as its target 5-hydroxytryptamine receptor 2A (Homo sapiens) (UniProt P28223). As to the kind of experiment: 5-hydroxytryptamine receptor 2A (HTR2A) small molecule agonists, cell-based qHTS assay (AID 1963587). Note: nearly all actives have a fitted effect of over 30% in size. In outline: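 Kinetic calcium-flux fluorescence (2 min, 1 sec intervals) after compound addition in agonist mode. HTR2A-CHO cells were cultured 18 h, then dye-loaded 1 h at 37 C.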

Test [18] can be described thus: cAMP Responsive Elements (CRE) small molecule antagonists, cell-based qHTS assay (AID 1963591; active = well fitted inhibition curve with a large enough effect in the signal ratio in the repeat runs, not every such curve was filed as active; the % refers to the signal ratio). In outline: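 qHTS in CRE-bla HEK 293T cells: compound in DMSO, then 0.25 uM NKH477 (final), 3 h at 37 °C/5% CO2; beta-lactamase FRET read-out after 2 h substrate incubation.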
Test [19] addresses Beta-2 adrenergic receptor (Homo sapiens) (UniProt P07550). As to the kind of experiment: Adrenergic beta2 receptor (ADRB2) small molecule agonists, cell-based qHTS assay (AID 1963593).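 Note: CHO cells stably overexpressing human ADRB2.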 In outline:
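CHO cells stably over-expressing ADRB2 were plated overnight at 37C, then dosed with compounds plus a stimulation mix containing 100uM IBMX and 25uM Ro-20-1724 for 0.5hr at room temperature. cAMP was measured by HTRF competition, 1hr.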

The nature of test [20]: p53 small molecule agonists, cell-based qHTS assay with rat liver microsomes (AID 1963578). In outline:
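Rat liver microsome activation: microsomes 0.5 mg/mL, NADPH 0.5 mg/mL final; p53RE-bla cells, 16 h 37 C; LiveBLAzer readout, 2 h RT dark.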

Unmarked numbers belong to inactive results. Results filed as inconclusive are left out. The source made the active and inactive calls. Unless noted, calls come from the whole dose curve.

Chain of 5-hydroxytryptamine receptor 2A (Homo sapiens) (P28223 whole entry, looked up): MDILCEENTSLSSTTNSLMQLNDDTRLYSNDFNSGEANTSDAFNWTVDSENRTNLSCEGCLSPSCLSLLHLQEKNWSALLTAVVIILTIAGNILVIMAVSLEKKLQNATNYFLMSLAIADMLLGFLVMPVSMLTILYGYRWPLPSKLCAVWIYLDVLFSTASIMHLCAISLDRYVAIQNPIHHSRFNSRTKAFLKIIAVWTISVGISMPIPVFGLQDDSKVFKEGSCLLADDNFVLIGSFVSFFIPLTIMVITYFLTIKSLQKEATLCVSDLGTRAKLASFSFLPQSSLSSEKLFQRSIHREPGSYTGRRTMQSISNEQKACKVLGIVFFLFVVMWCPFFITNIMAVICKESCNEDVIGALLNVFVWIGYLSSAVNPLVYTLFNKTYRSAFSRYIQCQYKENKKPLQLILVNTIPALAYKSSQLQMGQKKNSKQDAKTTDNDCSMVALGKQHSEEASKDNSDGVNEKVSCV
Chain of KiSS-1 receptor (Homo sapiens) (Q969F8 whole entry, looked up): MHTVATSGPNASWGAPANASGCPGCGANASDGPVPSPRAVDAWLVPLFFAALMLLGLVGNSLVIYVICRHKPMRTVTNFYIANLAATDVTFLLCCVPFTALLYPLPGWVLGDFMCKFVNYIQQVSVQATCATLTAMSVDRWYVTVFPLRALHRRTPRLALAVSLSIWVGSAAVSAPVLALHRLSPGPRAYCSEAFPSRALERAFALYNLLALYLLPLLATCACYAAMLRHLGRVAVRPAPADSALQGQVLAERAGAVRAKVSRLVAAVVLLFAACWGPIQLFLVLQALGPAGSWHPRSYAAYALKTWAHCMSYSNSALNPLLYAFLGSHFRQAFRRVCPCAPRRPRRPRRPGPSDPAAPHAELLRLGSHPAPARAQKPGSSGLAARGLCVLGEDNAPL
Chain of Muscarinic acetylcholine receptor M1 (Homo sapiens) (P11229 whole entry, looked up): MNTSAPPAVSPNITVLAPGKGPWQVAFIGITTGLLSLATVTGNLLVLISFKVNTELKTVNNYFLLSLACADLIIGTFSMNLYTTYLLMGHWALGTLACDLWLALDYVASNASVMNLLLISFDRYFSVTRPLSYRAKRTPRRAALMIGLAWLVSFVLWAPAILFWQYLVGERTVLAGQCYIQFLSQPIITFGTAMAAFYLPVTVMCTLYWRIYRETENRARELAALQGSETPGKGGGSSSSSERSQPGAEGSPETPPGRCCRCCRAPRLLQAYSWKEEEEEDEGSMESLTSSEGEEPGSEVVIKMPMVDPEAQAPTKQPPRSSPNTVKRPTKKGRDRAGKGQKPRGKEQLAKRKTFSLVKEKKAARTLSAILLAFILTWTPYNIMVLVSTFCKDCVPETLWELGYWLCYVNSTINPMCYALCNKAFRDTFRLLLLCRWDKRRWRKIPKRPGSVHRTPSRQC
Chain of Gonadotropin-releasing hormone receptor (Homo sapiens) (P30968 whole entry, looked up): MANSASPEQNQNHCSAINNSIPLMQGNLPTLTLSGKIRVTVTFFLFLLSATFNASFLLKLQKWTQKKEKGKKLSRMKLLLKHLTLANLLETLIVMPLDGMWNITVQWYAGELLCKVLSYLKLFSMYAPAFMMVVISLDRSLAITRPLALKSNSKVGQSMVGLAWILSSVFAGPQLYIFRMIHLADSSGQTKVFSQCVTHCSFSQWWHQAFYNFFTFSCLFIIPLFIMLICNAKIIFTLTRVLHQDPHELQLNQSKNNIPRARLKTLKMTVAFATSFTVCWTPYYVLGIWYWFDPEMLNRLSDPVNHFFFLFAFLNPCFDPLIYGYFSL
Chain of D(2) dopamine receptor (Homo sapiens) (P14416 whole entry, looked up): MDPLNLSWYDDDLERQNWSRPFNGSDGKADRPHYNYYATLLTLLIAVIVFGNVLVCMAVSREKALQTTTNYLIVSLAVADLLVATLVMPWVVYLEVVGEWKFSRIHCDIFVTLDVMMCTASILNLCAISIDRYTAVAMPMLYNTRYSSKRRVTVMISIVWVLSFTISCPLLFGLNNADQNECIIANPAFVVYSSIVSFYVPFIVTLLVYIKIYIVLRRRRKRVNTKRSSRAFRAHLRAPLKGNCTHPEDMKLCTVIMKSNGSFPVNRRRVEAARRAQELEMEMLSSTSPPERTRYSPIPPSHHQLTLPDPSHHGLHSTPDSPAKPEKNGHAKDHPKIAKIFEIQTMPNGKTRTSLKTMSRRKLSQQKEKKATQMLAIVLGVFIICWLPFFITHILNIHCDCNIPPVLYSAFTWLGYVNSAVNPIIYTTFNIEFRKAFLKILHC

For `CC(CN=Cc1ccccc1O)N=Cc1ccccc1O` (stereo unspecified), the Potency result in test [1], in [2], in test [3], in [4], in [5] and in test [6] was “inactive” in each case. The Potency result in [7], in test [8], in test [9], in test [10], in test [11] and in test [12] was “inactive” throughout. In addition, the Potency entry in test [13], in test [14], in [15] and in [16] was “inactive” throughout.

For `CC1=Nc2ccccc2C1(C)C`, the Potency entry in test [1], in test [3], in test [4], in [5], in [6] and in test [7] was “inactive” each time. In addition, the Potency entry in test [10], in [17], in test [11], in test [12], in test [18] and in test [14] was “inactive” throughout. For the same molecule, the Potency entry in test [19], in test [15] and in test [16] was “inactive” each time. Also, the Potency in test [2] was 43.3 µM (active).

Consider `c1ccc(C[n+]2cccc3ccccc32)cc1`, for which the Potency result in test [1], in test [2], in [3], in test [4], in test [5] and in test [6] was “inactive” each time. Moreover, the Potency entry in test [7], in test [9], in test [17], in test [11], in [12] and in [13] was “inactive” each time. Also, the Potency entry in test [18], in test [14], in test [15] and in test [16] was “inactive” each time.

On to `C=CC(=O)OCC(C)OCC(C)OCC(C)OC(=O)C=C` (stereo unspecified), for which the Potency in test [1] is 61.1 µM (active); in test [2], 24.3 µM (active). Also, the Potency entry in [3], in [4], in [5], in [20], in test [8] and in [10] was “inactive” throughout. For the same molecule, the Potency entry in test [17], in [11], in [12], in test [14], in test [15] and in test [16] was “inactive” throughout.

Turning to `COC(=O)C1=C(C)NC(C)=C(C(=O)OCCc2ccc(N3CCN(C(c4ccccc4)c4ccccc4)CC3)cc2)C1c1cccc([N+](=O)[O-])c1` (stereo unspecified), the Potency result in test [1], in test [2], in test [3], in test [4], in test [5] and in [20] was “inactive” throughout. The Potency entry in test [6], in test [7], in test [8], in test [9], in test [10] and in test [17] was “inactive” in each case. The Potency entry in test [11], in test [12], in [13], in test [18], in [14] and in test [15] was “inactive” each time.

As to `c1csc(SSc2cccs2)c1`, the Potency in [1] was 15.4 µM (active); in test [2] it was 6.11 µM (active). For the same molecule, the Potency result in test [3], in test [4], in [5], in [6], in [8] and in test [9] was “inactive” in each case. Further, the Potency result in test [10], in [17], in test [11], in test [12], in test [13] and in [18] was “inactive” each time. The Potency entry in [19], in test [15] and in test [16] was “inactive” in each case.

In the case of `C[Si](C)(C)C`, the Potency result in test [1], in test [2], in [3], in [4], in [5] and in [8] was “inactive” throughout. The Potency result in test [9], in [17], in [11], in test [12], in test [13] and in test [18] was “inactive” in each case.

For the molecule `Cc1cc(C)c(C)c(C)c1`, the Potency entry in [1], in test [2], in [3], in test [4], in test [5] and in test [6] was “inactive” throughout. The Potency entry in test [8], in test [9], in test [10], in test [17], in test [11] and in [12] was “inactive” in each case. In addition, the Potency result in [13], in test [18], in [14], in test [15] and in test [16] was “inactive” in each case.

For the origin of these results see PubChem BioAssay (Tox21).
